# Results taken from PubChem BioAssay AID813 (Sanford-Burnham Center for Chemical Genomics, 2007).
# Among all 64,000 compounds or so, fewer than 10 were called active.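 How the source made its calls: active means activation factor of at least 2 at 20 µM, relative to controls; inactive means the rest.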 Not all results are given here.
# Biological target: Alkaline phosphatase, tissue-nonspecific isozyme (Homo sapiens) (UniProt P05186)
# Experiment: stimulation of alkaline phosphatase TNAP activity – biochemical, luminescent, intermediate phosphate acceptor level, primary screen (AID 813)
# Conditions: purified TNAP, CDP-star luminescence, 100 mM DEA, 30 min; at 20 µM; hits give high values; scale: 0 levamisole-inhibited, 1 vehicle-only enzyme
# Alkaline phosphatase, tissue-nonspecific isozyme (Homo sapiens), sequence (P05186 whole entry, looked up): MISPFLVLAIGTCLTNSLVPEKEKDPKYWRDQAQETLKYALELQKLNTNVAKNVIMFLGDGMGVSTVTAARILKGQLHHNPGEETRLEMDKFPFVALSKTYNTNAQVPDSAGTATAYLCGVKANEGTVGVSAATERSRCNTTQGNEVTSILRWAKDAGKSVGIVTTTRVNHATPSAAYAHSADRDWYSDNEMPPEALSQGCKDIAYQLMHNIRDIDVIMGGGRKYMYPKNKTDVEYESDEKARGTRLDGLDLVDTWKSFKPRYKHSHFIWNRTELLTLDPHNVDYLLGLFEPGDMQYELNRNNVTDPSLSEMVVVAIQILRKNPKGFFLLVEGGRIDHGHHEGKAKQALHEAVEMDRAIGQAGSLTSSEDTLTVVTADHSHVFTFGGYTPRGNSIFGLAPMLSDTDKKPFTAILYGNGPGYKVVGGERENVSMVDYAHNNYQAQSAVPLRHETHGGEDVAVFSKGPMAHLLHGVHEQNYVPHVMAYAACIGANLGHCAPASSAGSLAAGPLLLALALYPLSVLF
row,Compound,activation factor
1,Cc1ccc(C(=O)Nc2ccccc2C(=O)NC2CCCCC2)cc1S(=O)(=O)N1CCOCC1,0.9 (inactive)
2,Cc1cc(C)nc(NC2=NCC(=O)N2c2ccc(Cl)cc2)n1,0.9 (inactive)
3,COc1ccc(S(=O)(=O)N2CCN(c3ncnc4c(-c5ccccc5)nsc34)CC2)cc1,0.9 (inactive)
4,Cc1ccc(C)c(N2CCN(C(=O)CCCCn3c(=O)[nH]c4ccccc4c3=O)CC2)c1,0.8 (inactive)
5,Cc1coc2c(O)cc3c(c12)OC1(N2CCCCC2)C(=O)NCCCC31 (stereo not drawn),0.9 (inactive)
6,Cc1nn(C)c(C)c1S(=O)(=O)N1CCc2ccccc21,1 (inactive)
7,CCOc1ccc(N(CC(=O)OC)S(=O)(=O)c2c(C)noc2C)cc1,0.9 (inactive)
8,O=C(CCN1C(=O)COc2ccccc21)NCCCN1CCN(c2ccc(F)cc2)CC1,0.9 (inactive)
9,COc1ccc(C(=O)N(CCN2CCOCC2)CC(=O)NC2CCCC2)cc1OC,0.9 (inactive)
10,CN(C)Cc1c(O)ccc2occ(C(O)c3ccccc3)c12 (stereo not drawn),0.9 (inactive)
11,NC(=O)c1ccsc1NC(=O)c1ccco1,0.8 (inactive)
12,Cc1cc(N2C(=O)C(=O)/C(=C(/O)c3ccccc3)C2c2cccc(Br)c2)no1 (stereo not drawn),1 (inactive)
13,CCN(CC)c1ccc2cc(C(=O)O)c(=O)oc2c1,1 (inactive)
14,Cc1ccc2c(C(=O)CN3CCCC3)c(C)[nH]c2c1,0.9 (inactive)
15,CCOC(=O)Cn1c(N)c(C(=O)OC)sc1=S,0.9 (inactive)
16,CC(Nc1nc(N2CCCC2)nc2ccccc12)c1ccccc1 (stereo not drawn),1 (inactive)
17,Cc1cc(Nc2cccc(C)c2C)n2ncnc2n1,1 (inactive)
18,CC1(C)CC(=O)C2=C(C1)NCN(CCCN1CCOCC1)C2,0.9 (inactive)
19,Cc1cccc(N2CC(C)Cn3c2nc2c3c(=O)n(CC(=O)OCc3ccccc3)c(=O)n2C)c1 (stereo not drawn),0.9 (inactive)
20,COc1cccc(N2C(=O)CC(N3CCN(S(=O)(=O)c4ccccc4)CC3)C2=O)c1 (stereo not drawn),1 (inactive)
21,Cc1cccc(NC(=O)c2ccc3ccccc3n2)n1,0.9 (inactive)
22,CC1CCN(c2nc3c(c(=O)[nH]c(=O)n3C)n2CCCc2ccccc2)CC1,1 (inactive)
23,CC(=O)OC(C(=O)NCCc1ccccc1)c1cccnc1 (stereo not drawn),1 (inactive)
24,O=C1CN(C(=O)COC(=O)C2CC(=O)N(Cc3ccco3)C2)c2ccccc2N1 (stereo not drawn),0.9 (inactive)
25,COC(=O)[C@H](Cc1ccccc1)NC(=O)Nc1ccc(S(N)(=O)=O)cc1,0.9 (inactive)
26,Cc1cc(C(=O)N2CCN(c3ccccn3)CC2)c(C)o1,0.9 (inactive)

row,Compound,activation factor
1,CN1CCC2(CC1)NC(=O)NC2=O,1 (inactive)
2,O=C(c1cccs1)N1CCN(Cc2ccc3c(c2)OCO3)CC1,1 (inactive)
3,CCCN1Cc2cccc(C(=O)NCc3ccccc3)c2C1=O,0.9 (inactive)
4,Cc1c2cn[nH]c(=O)c2c(C)n1Cc1ccc(F)cc1,0.9 (inactive)
5,CCOC(=O)c1cccc(NC(=O)CCn2nnc3ccccc32)c1,0.9 (inactive)
6,CCN1CCCC1CNC(=O)Cn1cnc2ccc(S(=O)(=O)N3CCC(C)CC3)cc2c1=O (stereo not drawn),0.9 (inactive)
7,COC(=O)c1ccccc1NC(=O)C1CCN(S(=O)(=O)c2cc(OC)ccc2OC)CC1,0.9 (inactive)
8,Nc1nonc1C(=O)NCCc1ccccc1,0.9 (inactive)
9,CCn1cc(C(=O)N2CCN(Cc3ccc4c(c3)OCO4)CC2)c2cc(OC)c(OC)cc2c1=O,0.9 (inactive)
10,Cc1cccc(OCc2nnc(SCC(=O)N3CCN(C(=O)c4ccco4)CC3)n2C)c1C,0.9 (inactive)
11,Cn1c(=NC(=O)c2ccco2)sc2cccc(F)c21,0.9 (inactive)
12,O=C(OCC(=O)N1CCN(C(=O)c2ccco2)CC1)c1ccccc1Cc1ccccc1,1 (inactive)
13,COc1ccccc1-n1c(CNC(=O)c2ccccc2)nnc1SCC(=O)Nc1nnc(C)s1,1 (inactive)
14,COc1ccccc1C(=O)Oc1ccc(N2C(=O)CCC2=O)cc1,0.9 (inactive)
15,O=C(O)CC(c1ccccc1)n1cnnn1 (stereo not drawn),1 (inactive)
16,CCn1c(=O)cc(O)c2ccccc21,1 (inactive)
17,O=C(CCN1C(=O)c2ccccc2C1=O)Nc1ccncc1,1 (inactive)
18,CCOC(=O)c1sc(NC(=O)c2cc(S(=O)(=O)N3CCOCC3)ccc2C)nc1C,0.9 (inactive)
19,O=C(COc1ccc2c3c(c(=O)oc2c1)CCC3)NC1CCCCC1,1 (inactive)
20,Cc1cc(C)cc(N(CC(=O)Nc2c(C)n(C)n(-c3ccccc3)c2=O)S(C)(=O)=O)c1,0.9 (inactive)
21,O=C(CN1CCN(C(=O)c2cccc(F)c2)CC1)Nc1ccccc1F,1.1 (inactive)
22,CCOC(=O)c1c(C2CC2)csc1NC(=O)CSCc1c(C)noc1C,0.9 (inactive)
23,Cc1cc(Cl)c(S(=O)(=O)Nc2ccc3c(c2)OCCO3)cc1OCC(N)=O,0.9 (inactive)
24,O=S(=O)(O)c1nc2ccccc2n1Cc1ccc(Cl)cc1Cl,0.9 (inactive)
25,CCOC(=O)n1c(SCC(=O)N(CC)CC)nc2ccccc21,0.9 (inactive)
26,Cc1ccc(O)c(NC(=O)COc2cc(C)ccc2C)c1,0.9 (inactive)

row,Compound,activation factor
1,CC(C)(C)c1csc(NC2=NS(=O)(=O)c3ccccc32)n1,0.9 (inactive)
2,COc1ccc(C2C3=C(OC(C)=O)c4ccccc4C3=Nc3c2c(=O)n(C)c(=O)n3C)cc1 (stereo not drawn),0.8 (inactive)
3,CC(=NCc1ccco1)C1=C(O)c2ccccc2C1=O,0.9 (inactive)
4,O=C(Nc1c(C(=O)N2CCCCC2)cnn1-c1ccccc1)c1ccco1,1 (inactive)
5,CC(=O)Nc1ccc(S(=O)(=O)N2CCSCC2)cc1,1 (inactive)
6,Cc1cc(=O)n2c3c(cccc13)CCC2,0.9 (inactive)
7,O=C(c1ccccc1)c1ccc(OC(=O)N2CCCC2)cc1,0.9 (inactive)
8,CCOc1cc(/C=N/O)cc(Br)c1OC,0.9 (inactive)
9,O=C(CCCN1C(=O)CCC1=O)Nc1ccc(Cl)c(C(F)(F)F)c1,0.9 (inactive)
10,O=C(CCCOc1ccccc1)Nc1cccc(C(=O)O)c1,1 (inactive)
11,Cc1c(-c2nn(C)c(=O)c3ccccc23)oc2ccc(F)cc2c1=O,1 (inactive)
12,CCCNC(=O)C1CC(=O)N(c2ccc(OCC(=O)Nc3cccc(C)c3C)cc2)C1 (stereo not drawn),1 (inactive)
13,O=C(O)c1cc(S(=O)(=O)N2CCCCCC2)c(Cl)cc1Cl,1 (inactive)
14,CC(=O)N(CC1CCCO1)C1(C(=O)NC2CCCC2)CCCCC1 (stereo not drawn),1 (inactive)
15,CSc1ccc(S(=O)(=O)NCc2ccc(Cl)cc2)cc1,0.8 (inactive)
16,CCSc1ncnc2c(C#N)c3n(c12)CCCCC3,0.9 (inactive)
17,COc1ccc(C)cc1-n1nnnc1SCC(=O)c1cc(C)n(Cc2ccco2)c1C,0.8 (inactive)
18,CC1(C)Cc2c(sc3nc4n(c(=N)c23)CCCCC4)CO1,0.4 (inactive)
19,CCOc1ccc(C(=O)NC2CCN(S(=O)(=O)CC)CC2)cc1,0.9 (inactive)
20,Cc1ccc(N2C(=O)c3oc4ccccc4c(=O)c3C2c2cccnc2)nc1 (stereo not drawn),0.9 (inactive)
21,O=C(Cc1c(F)cccc1Cl)N1CCN(C(=O)c2ccco2)CC1,0.8 (inactive)
22,Cc1ccc(S(=O)(=O)c2c(N)n(C)c3nc4ccccc4nc23)cc1,0.9 (inactive)
23,O=C(CN(Cc1ccccc1)C(=O)c1ccc2c(c1)OCCO2)NCc1ccc2c(c1)OCO2,0.9 (inactive)
24,CCOC(=O)c1c(N)c(C#N)nn1-c1ccccc1C(=O)OC,0.8 (inactive)
25,O=C(CC1(O)C(=O)N(CN2CCOCC2)c2ccccc21)c1ccccc1 (stereo not drawn),0.9 (inactive)
26,CC(C)c1ccc(NC(=O)NC2CCCCC2)cc1,0.9 (inactive)

row,Compound,activation factor
1,CCCCNC(=O)CSc1nnc(-c2ccco2)n1C,1 (inactive)
2,COc1cccc(N2CC(C(=O)Nc3c(C)cccc3C)CC2=O)c1 (stereo not drawn),1 (inactive)
3,CCOc1cccc(-n2nnnc2-c2ccc(OC)cc2)c1,0.8 (inactive)
4,Cc1cccc(C2c3c(n(C)c(=O)n(C)c3=O)N=C3c4ccccc4C(=O)C32)c1 (stereo not drawn),0.8 (inactive)
5,NC(=O)C1CCN(C2OC(=O)c3ccccc32)CC1 (stereo not drawn),0.9 (inactive)
6,CCc1nc(C)cn1S(=O)(=O)c1cc(OC)c(C)cc1C,0.9 (inactive)
7,CCn1cc(C(=O)N2CCN(C3CCCCC3)CC2)c2cc(OC)c(OC)cc2c1=O,0.9 (inactive)
8,CCOC(=O)N1CCN(C(=O)c2ccc3nc4cc(Cl)ccc4c(=O)n3c2)CC1,0.9 (inactive)
9,Cc1nn(-c2ccccc2)c2sc(C(=O)N(Cc3ccco3)C(C)C(=O)NC(C)(C)C)cc12 (stereo not drawn),0.9 (inactive)
10,Cc1ccc(C)n1-c1ccncc1,0.9 (inactive)
11,CCOC(=O)c1cccc(NC(=O)C2CCCN(S(=O)(=O)c3cnc[nH]3)C2)c1 (stereo not drawn),0.9 (inactive)
12,CCN(CC)CCN1C(=O)C(=O)/C(=C(/O)c2ccc(OC)c(OC)c2)C1c1ccccn1 (stereo not drawn),1 (inactive)
13,Cc1oc(CC(C)C)c(CN2CCCC2)c1C(=O)O,0.9 (inactive)
14,Cc1ccc(S(=O)(=O)NCCN2CCOCC2)cc1C,1 (inactive)
15,CSCCC1NC2(C(=O)Nc3ccc(Cl)cc32)[C@@H]2C(=O)N(C3CCCC3)C(=O)[C@H]12 (stereo partly drawn),0.9 (inactive)
16,CC12CN(Cc3ccccc3)CC(C)(CN(Cc3ccccc3)C1)C2=NO,1.2 (inactive)
17,Cc1ccc(C)n1C(Cc1ccccc1)C(=O)O (stereo not drawn),0.8 (inactive)
18,CCn1c(=N)n(CC(=O)c2cccc(OC)c2)c2ccccc21,1 (inactive)
19,CC1CN(C(=O)CN2C(=O)NC(C)(c3ccccc3)C2=O)CC(C)O1 (stereo not drawn),0.9 (inactive)
20,CCOc1cc(S(=O)(=O)NC2CC(C)(C)NC(C)(C)C2)ccc1F,0.9 (inactive)
21,CCc1c(C)c2c(C)[nH]nc2oc1=O,0.8 (inactive)
22,COc1cc(C(O)c2nc3ccccc3n2C)cc(OC)c1OC (stereo not drawn),0.9 (inactive)
23,COc1ccc2nc(NC3=NCN(CC4CCCO4)CN3)nc(C)c2c1 (stereo not drawn),0.9 (inactive)
24,CCOC(=O)C1=C(CNC2CCCCC2)NC(=O)NC1c1cc(C)ccc1C (stereo not drawn),0.9 (inactive)
25,CCOC(=O)C1C(=O)OC2(CCCC2)C1C(=O)OCC (stereo not drawn),0.9 (inactive)
